SMILES strings stand for the structures. The panel holds about 83,000 compounds, 20% with a hit somewhere; the sample as a whole holds those more often.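 96-well plates, one dose, 48 hours. Percent growth reported; active if below 10.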 A number with no mark means an inactive call. Active and inactive are the calls of the source.

Common to all, as to experiment: NCI-60 one-dose screen, 48 h (100 = growth as untreated, 0 = no growth, -100 = all killed)
Settings in all cases: 10 µM unless noted

The test system of test [1] is T-47D breast.
Test [2] has as its system BT-549 breast.
Test [3] relates to MDA-MB-435 melanoma.
In test [4] the test system is SW-620 colon.
In test [5] the test system is MCF7 breast.
For test [6], the system named is HCT-116 colon.
Test [7] relates to HCC-2998 colon.
The subject of test [8] is KM12 colon.

For `CCc1ccc(Oc2c(-c3ccc(OCc4ccc(Cl)cc4)cc3O)n[nH]c2C(F)(F)F)cc1`, the growth in test [1] was -2.85% (active); in test [2], 34.7%; in test [3], 7.72% (active); in test [4], 17.4%; in test [5], 4.9% (active); in test [6], -5.05% (active). Moreover, the values for the growth in test [7] and in test [8] were 62.2% and 19.5%, respectively.

With `O=[N+]([O-])c1ccc(Oc2nc(Nc3ccc(O[C@H]4CO[C@H]5[C@@H]4OC[C@@H]5O)c(Cl)c3)ncc2F)c(Cl)c1`, the growth in test [1] is 11.9%; in test [2], 31.8%; in test [3], 10.9%; in test [4], 35.7%; in test [5] it was 21.2%; in test [6], 25%. In addition, the growth in test [7] is 69.3%; in test [8] it was 11.2%.

Regarding `Cc1ccc2nc(NC(=O)CSc3nc(Cl)c(C#N)c(-c4ccccc4)n3)sc2c1`, the growth was 89.1% in test [1]; 103% in test [2]; 98.8% in test [3]; 103% in test [4]; 91.7% in test [5]; 102% in test [6]. Further, the growth in test [7] was 108%; in test [8], 110%.

`Cc1ccc(-c2nc(N3CCN(C(=O)Nc4ccc(Cl)c(C(F)(F)F)c4)CC3)c3ccccc3n2)cc1`: the growth in test [1] is 70.3%; in test [2] it was 93.6%; in test [3], 79.7%; in test [4], 84.8%; in test [5], 62%; in test [6], 67.5%. Also, the growth in test [7] was 85.3%; in test [8], 82.9%.

Take `CC(C)c1cc(C(C)C)c(S(=O)(=O)Oc2ccc(NC(=O)c3ccc(Cl)cc3)cc2)c(C(C)C)c1`: the growth in test [1] is 7.98% (active); in test [2], 20.4%; in test [3], 41.4%; in test [4] it was 21.7%; in test [5], 16.3%; in test [6], 8.78% (active). Also, the figures for the growth in test [7] and in test [8] were 26.3% and 18.4%, respectively.

For `O=C1CCC/C=C\C[C@H]2C=CC(=O)/C2=C/C[C@H](CCc2cccc(C(F)(F)F)c2)O1`, the growth in test [1] is -28% (active); in test [2] it was -29.3% (active); in test [3], -42.1% (active); in test [4], -32% (active); in test [5], -6.2% (active); in test [6], -82% (active). Also, the growth in test [7] is -74.4% (active); in test [8], -63.5% (active).

For the molecule `c1cc(NCCc2ccncc2)nc(-n2cnc3ccccc32)c1`, the growth in test [1] is 80.4%; in test [2] it was 98.4%; in test [3] it was 95.8%; in test [4] it was 94.2%; in test [5] it was 84.2%; in test [6], 81.7%. Also, the growth in test [7] is 104%; in test [8], 53.3%.

Regarding `Clc1ccc(C(/C=C/c2sc(Cl)nc2Cl)=N/Nc2cc(Cl)cc(Cl)c2)cc1`, the growth was 98.2% in test [1]; 115% in test [2]; 101% in test [3]; 106% in test [4]; 100% in test [5]; 106% in test [6]. In addition, the growth in test [7] is 112%; in test [8], 105%.

With `COC1=C(C)C(=O)c2c(c(CCCl)c3n2CCC3OC(C)=O)C1=O` (configuration not stated), the growth was 60.6% in test [1]; -48.2% (active) in test [2]; -58% (active) in test [3]; 3.87% (active) in test [4]; -39.9% (active) in test [5]; -19.7% (active) in test [6]. In addition, the growth in test [7] is -48.1% (active); in test [8], -18.6% (active).

`CC/C=C\C[C@@H]1C/C=C2/C(=O)C=C[C@H]2C/C=C\CCCC(=O)O1`: the growth in test [1] was 10.3%; in test [2], -55.7% (active); in test [3] it was -59.1% (active); in test [4], -65.1% (active); in test [5], -9.37% (active); in test [6] it was -93.5% (active). Moreover, the growth was -83.3% (active) in test [7] and -92.3% (active) in test [8].

As for `COc1cc2cc(Oc3ccc(NC(=O)Nc4ccc(Cl)c(C(F)(F)F)c4)cc3)c(C)nc2cc1OCCN1CCOCC1`, the growth in test [1] was 22.6%; in test [2], 48.6%; in test [3], 15.5%; in test [4], 15.1%; in test [5] it was 4.87% (active); in test [6] it was 10.3%. Moreover, the values for the growth in test [7] and in test [8] were 36.9% and 14.9%, respectively.

Take `NCCCNc1nc2ccccc2c2c(=O)c3cc(F)cc(Cl)c3sc12`: the growth was 88.4% in test [1]; 104% in test [2]; 26% in test [3]; -49.3% (active) in test [4]; 68.3% in test [5]; -60.2% (active) in test [6]. In addition, the growth in test [7] was 84.3%; in test [8], 72.7%.

For `CC(=O)N1CCN(c2ccc(OCC3CO[C@](Cn4ccnc4)(c4ccc(Cl)cc4Cl)O3)cc2)CC1` (some centres not stated), the growth in test [1] was 51.1%; in test [2], 54.7%; in test [3] it was 94%; in test [4] it was 104%; in test [5], 86.4%; in test [6] it was 68.4%. In addition, the growth in test [7] is 85.5%; in test [8], 87%.

With `COc1cc(C)c(Cc2cnc(N)nc2N)cc1OC`, the growth in test [1] is 92.7%; in test [2] it was 95.4%; in test [3], 112%; in test [4], 102%; in test [5], 101%; in test [6], 112%. Also, the results for the growth in test [7] and in test [8] were 108% and 111%, respectively.

For the origin of these results see PubChem BioAssay (NCI).
